In PubChem BioAssay AID1159580 (chemical genetic matrix, 2015):
The whole screen tested about 5,500 compounds, of which about 2,000 (36%) were called active. Not shown: some 18% with an inconclusive outcome. No stated cut-off is given here; in the data, active means normalized growth mostly below about 0.91 (no sharp cut-off); inconclusive means no clear call, values can overlap the other calls; inactive means mostly above about 0.92. Some of the results follow.

Assay: chemical genetic growth profiling, strain panel (AID 1159580);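 further: tested at 20 µM; growth read once vehicle control cultures reached saturation at 30 °C; 1 = growth at the plate median or of vehicle wells; lower values mean less growth of the strain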
Conditions: S. cerevisiae deletion strains, growth OD
[1] = locus YAR019C, strain CDC15, hits give low values
[2] = locus YBL105C, strain PKC1, hits give low values
[3] = locus YBR135W, strain CKS1, hits give low values
[4] = locus YBR136W, strain MEC1, hits give low values
[5] = locus YBR160W, strain CDC28, hits give low values
[6] = locus YDL017W, strain CDC7, hits give low values
[7] = locus YDL028C, strain MPS1, hits give low values
[8] = locus YDL101C, strain DUN1, hits give low values
[9] = locus YDL108W, strain KIN28, hits give low values
[10] = locus YDL132W, strain cdc53, hits give low values
[11] = locus YDL214C, strain PRR2, hits give low values
[12] = locus YDR052C, strain DBF4, hits give low values
[13] = locus YDR054C, strain cdc34, hits give low values
[14] = locus YDR226W, strain ADK1, hits give low values
[15] = locus YDR477W, strain SNF1, hits give low values
[16] = locus YER123W, strain YCK3, hits give low values
[17] = locus YER133W, strain GLC7, hits give low values
[18] = locus YFL009W, strain cdc4, hits give low values
[19] = locus YFL029C, strain CAK1, hits give low values
[20] = locus YFR003C, strain YPI1, hits give low values
[21] = locus YFR019W, strain FAB1, hits give low values
[22] = locus YFR028C, strain CDC14, hits give low values
[23] = locus YGR040W, strain KSS1, hits give low values
[24] = locus YGR052W, strain FMP48, hits give low values
[25] = locus YGR092W, strain DBF2, hits give low values
[26] = locus YHR030C, strain SLT2, hits give low values
[27] = locus YHR079C, strain IRE1, hits give low values
[28] = locus YHR082C, strain KSP1, hits give low values
[29] = locus YHR205W, strain SCH9, hits give low values
[30] = locus YIL147C, strain SLN1, hits give low values
[31] = locus YJL095W, strain BCK1, hits give low values
[32] = locus YJL128C, strain PBS2, hits give low values
[33] = locus YJL157C, strain FAR1, hits give low values
[34] = locus YJR016C, strain ILV3, hits give low values
[35] = locus YJR066W, strain TOR1 (second series), hits give low values
[36] = locus YJR066W, strain TOR1, hits give low values
[37] = locus YKL048C, strain ELM1, hits give low values
[38] = locus YKL067W, strain YNK1, hits give low values
[39] = locus YKL101W, strain HSL1, hits give low values
[40] = locus YKL193C, strain SDS22, hits give low values
[41] = locus YKL203C, strain TOR2, hits give low values
[42] = locus YLR113W, strain HOG1, hits give low values
[43] = locus YLR133W, strain CKI1, hits give low values
[44] = locus YLR403W, strain SFP1, hits give low values
[45] = locus YML070W, strain DAK1, hits give low values
[46] = locus YMR001C, strain CDC5, hits give low values
[47] = locus YMR205C, strain PFK2 (second series), hits give low values
[48] = locus YMR277W, strain FCP1, hits give low values
[49] = locus YNL006W, strain LST8, hits give low values
[50] = locus YNL020C, strain ARK1, hits give low values
[51] = locus YNL161W, strain CBK1, hits give low values
[52] = locus YNL183C, strain NPR1, hits give low values
[53] = locus YNL207W, strain RIO2, hits give low values
[54] = locus YNL222W, strain SSU72, hits give low values
[55] = locus YNL307C, strain MCK1 (second series), hits give low values
[56] = locus YOL078W, strain AVO1, hits give low values
[57] = locus YOL136C, strain PFK27, hits give low values
[58] = locus YOR061W, strain CKA2, hits give low values
[59] = locus YOR119C, strain RIO1, hits give low values
[60] = locus YOR231W, strain MKK1, hits give low values
[61] = locus YOR329C, strain SCD5, hits give low values
[62] = locus YPL031C, strain PHO85, hits give low values
[63] = locus YPL153C, strain RAD53, hits give low values
[64] = locus YPL204W, strain HRR25, hits give low values
[65] = locus YPL209C, strain IPL1, hits give low values
[66] = locus YPL256C, strain CLN2, hits give low values
[67] = locus YPR025C, strain CCL1, hits give low values
[68] = locus YPR106W, strain ISR1, hits give low values
[69] = locus YPR111W, strain DBF20, hits give low values
[70] = strain NNK1, hits give low values
[71] = strain TSCII, hits give low values

Measured: normalized growth

Cc1cc(Br)c(O)c(/C=N\NC(=S)NC(C)(C)C)c1
inactive: [1] 0.98 | [2] 0.987 | [3] 0.971 | [4] 0.981 | [5] 0.978 | [6] 0.972 | [7] 0.972 | [8] 0.993 | [9] 0.969 | [10] 0.984 | [11] 0.922 | [12] 0.982 | [13] 0.98 | [14] 0.965 | [15] 0.91 | [16] 0.894 | [17] 0.879 | [18] 0.981 | [19] 0.973 | [20] 0.976 | [21] 0.959 | [22] 0.975 | [23] 0.893 | [24] 0.883 | [25] 0.823 | [27] 0.872 | [28] 0.97 | [29] 0.942 | [30] 0.981 | [31] 0.875 | [32] 0.952 | [33] 0.911 | [34] 0.99 | [35] 0.839 | [36] 0.899 | [37] 0.973 | [38] 0.934 | [39] 0.914 | [40] 0.98 | [41] 0.914 | [43] 0.917 | [44] 0.857 | [45] 0.917 | [46] 0.975 | [47] 0.944 | [48] 0.98 | [49] 0.98 | [50] 0.903 | [51] 0.975 | [52] 0.848 | [53] 0.976 | [54] 0.988 | [55] 0.893 | [56] 0.982 | [57] 0.947 | [58] 0.91 | [59] 0.967 | [60] 0.874 | [61] 0.988 | [62] 0.876 | [63] 0.906 | [64] 0.884 | [65] 0.981 | [67] 0.975 | [68] 0.987 | [69] 0.985 | [70] 0.982 | [71] 0.984
active: [26] 0.752 | [42] 0.782 | [66] 0.838

CC(C)(C)NC(=S)N/N=C\c1cc(Br)c(O)c(Br)c1
inactive: [1] 0.966 | [2] 0.969 | [3] 0.962 | [4] 0.965 | [5] 0.967 | [6] 0.966 | [7] 0.967 | [8] 0.959 | [9] 0.971 | [10] 0.955 | [11] 0.944 | [12] 0.971 | [13] 0.957 | [14] 0.946 | [15] 0.917 | [16] 0.917 | [17] 0.944 | [18] 0.962 | [19] 0.958 | [20] 0.971 | [21] 0.929 | [22] 0.952 | [23] 0.919 | [24] 0.968 | [25] 0.947 | [27] 0.926 | [28] 0.922 | [29] 0.938 | [30] 0.971 | [31] 0.875 | [32] 0.976 | [33] 0.957 | [34] 0.955 | [35] 0.932 | [36] 0.864 | [37] 0.951 | [38] 0.945 | [39] 0.927 | [40] 0.959 | [41] 0.897 | [42] 0.896 | [43] 0.928 | [44] 0.92 | [45] 0.959 | [46] 0.965 | [47] 0.949 | [48] 0.97 | [49] 0.965 | [50] 0.929 | [51] 0.969 | [52] 0.87 | [53] 0.964 | [54] 0.963 | [55] 0.898 | [56] 0.961 | [57] 0.938 | [58] 0.921 | [59] 0.932 | [60] 0.956 | [61] 0.969 | [62] 0.92 | [63] 0.953 | [64] 0.904 | [65] 0.966 | [66] 0.902 | [67] 0.966 | [68] 0.957 | [69] 0.955 | [70] 0.959 | [71] 0.965
active: [26] 0.768

CNC(=S)N/N=C\c1cc(Br)cc(Br)c1O
active: locus YAL013W, strain DEP1, hits give low values 0.794 | locus YBR229C, strain ROT2, hits give low values 0.919 | locus YCL061C, strain MRC1, hits give low values 0.861 | locus YDL134C, strain PPH21, hits give low values 0.537 | locus YDR150W, strain NUM1, hits give low values 0.755 | locus YEL061C, strain CIN8, hits give low values 0.463 | locus YGR078C, strain PAC10, hits give low values 0.912 | locus YGR229C, strain SMI1, hits give low values 0.813 | [26] 0.237 | locus YJR043C, strain POL32, hits give low values 0.814 | locus YJR075W, strain HOC1, hits give low values 0.847 | locus YKL190W, strain CNB1, hits give low values 0.36 | locus YLR039C, strain RIC1, hits give low values 0.155 | locus YLR085C, strain ARP6, hits give low values 0.139 | locus YLR262C, strain YPT6, hits give low values 0.15 | locus YML094W, strain GIM5, hits give low values 0.586 | locus YMR263W, strain SAP30, hits give low values 0.743 | locus YMR307W, strain GAS1, hits give low values 0.252 | locus YNL153C, strain GIM3, hits give low values 0.875 | locus YNL298W, strain CLA4 (second series), hits give low values 0.311 | locus YNL322C, strain KRE1, hits give low values 0.817 | locus YNR030W, strain Alg12, hits give low values 0.274 | locus YPL055C, strain LGE1, hits give low values 0.485 | locus YPL241C, strain CIN2, hits give low values 0.522 | locus YPR135W, strain CTF4, hits give low values 0.334
inactive: [8] 0.912 | locus YHR087W, strain rtc3, hits give low values 0.944 | locus YLR058C, strain SHM2 (second series), hits give low values 1 | locus YMR219W, strain ESC1, hits give low values 0.956
